# Laboratory results from PubChem BioAssay (EPA / NIEHS).
# Records with an inconclusive call do not appear. Active and inactive are the calls of the source. How the source made its calls, unless noted: active means hit-call score of the fitted dose curve at least 0.9, where 1 is the maximum; inconclusive means response in the unintended direction; inactive means score below 0.9.
# How the values were obtained:
# [1] = molecular target: Estrogen receptor (Homo sapiens) (UniProt P03372); assay: OT_ERa_GFPERaERE_0480: Odyssey Thera (OT) 8-hour HeLa Transcription Induction Assay for Estrogen Receptor (AID 2283381; active means hit-call score of the fitted dose curve at least 0.9, where 1 is the maximum; inactive means score below 0.9)
# Sequence of Estrogen receptor (Homo sapiens) (P03372 whole entry, looked up): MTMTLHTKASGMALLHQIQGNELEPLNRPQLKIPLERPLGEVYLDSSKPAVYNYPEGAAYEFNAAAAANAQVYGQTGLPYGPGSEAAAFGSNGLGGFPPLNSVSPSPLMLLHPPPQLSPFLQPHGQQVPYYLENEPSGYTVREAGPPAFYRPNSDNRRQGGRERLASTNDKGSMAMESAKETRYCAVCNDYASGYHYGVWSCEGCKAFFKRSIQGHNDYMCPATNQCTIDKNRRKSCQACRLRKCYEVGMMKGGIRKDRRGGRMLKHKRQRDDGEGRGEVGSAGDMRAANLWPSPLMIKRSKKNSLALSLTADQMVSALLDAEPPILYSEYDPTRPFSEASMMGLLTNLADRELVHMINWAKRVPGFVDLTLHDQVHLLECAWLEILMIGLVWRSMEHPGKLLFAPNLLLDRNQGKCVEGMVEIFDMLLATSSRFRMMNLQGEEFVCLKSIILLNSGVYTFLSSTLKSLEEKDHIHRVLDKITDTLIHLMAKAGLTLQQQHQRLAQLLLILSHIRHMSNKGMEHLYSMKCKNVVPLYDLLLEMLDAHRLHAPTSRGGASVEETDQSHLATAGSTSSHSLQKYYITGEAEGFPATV
# Method in brief: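 Human cervical HeLa cells were treated for 8 hours, after which ERE-driven GFP induction was measured by fluorescence microscopy; increases over DMSO baseline defined activity.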
# [2] = molecular target: Estrogen receptor (Homo sapiens) (UniProt P03372); assay: OT_ERa_GFPERaERE_0120: Odyssey Thera (OT) 2-hour HeLa Transcription Induction Assay for Estrogen Receptor (AID 2283382)
# Method in brief: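 Cells (human cervical HeLa) receive compound, incubate 2 hours, then are imaged for fluorescent reporter induction. Images are quantified by high content analysis, and activity is fitted as gain of signal against DMSO.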
# [3] = molecular target: Bile acid receptor (Homo sapiens) (UniProt Q96RI1); assay: OT_FXR_FXRSRC1_0480: Odyssey Thera (OT) 8-hour HEK293T Protein-Complementation Assay for Farnesoid X receptor/SRC-1 Co-activator (AID 2283383)
# Sequence of Bile acid receptor (Homo sapiens) (Q96RI1 whole entry, looked up): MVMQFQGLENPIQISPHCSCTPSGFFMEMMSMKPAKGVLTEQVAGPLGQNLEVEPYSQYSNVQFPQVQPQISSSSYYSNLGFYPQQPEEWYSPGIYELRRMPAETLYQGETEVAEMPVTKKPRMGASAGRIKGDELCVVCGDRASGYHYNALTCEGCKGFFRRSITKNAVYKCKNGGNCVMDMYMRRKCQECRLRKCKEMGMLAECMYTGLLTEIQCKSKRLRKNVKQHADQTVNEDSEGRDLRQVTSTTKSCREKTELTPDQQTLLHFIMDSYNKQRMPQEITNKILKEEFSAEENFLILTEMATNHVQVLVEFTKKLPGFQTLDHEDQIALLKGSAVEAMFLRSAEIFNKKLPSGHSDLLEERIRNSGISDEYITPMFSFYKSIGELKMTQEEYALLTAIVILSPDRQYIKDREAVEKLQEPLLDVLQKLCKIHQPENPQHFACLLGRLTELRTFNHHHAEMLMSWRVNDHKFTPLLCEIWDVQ
# Method in brief: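 PCA, HEK293T, 8 h compound exposure; FXR–SRC-1 binding reconstitutes split reporter; fluorescence intensity; positive-direction fit vs DMSO.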
# [4] = molecular target: Retinoic acid receptor RXR-alpha (Homo sapiens) (UniProt P19793); assay: OT_NURR1_NURR1RXRa_0480: Odyssey Thera (OT) 8-hour HEK293T Protein Complementation Assay for Nurr1/retinoid X receptor (RXR) (AID 2283385)
# Sequence of Retinoic acid receptor RXR-alpha (Homo sapiens) (P19793 whole entry, looked up, the tested form may be a part): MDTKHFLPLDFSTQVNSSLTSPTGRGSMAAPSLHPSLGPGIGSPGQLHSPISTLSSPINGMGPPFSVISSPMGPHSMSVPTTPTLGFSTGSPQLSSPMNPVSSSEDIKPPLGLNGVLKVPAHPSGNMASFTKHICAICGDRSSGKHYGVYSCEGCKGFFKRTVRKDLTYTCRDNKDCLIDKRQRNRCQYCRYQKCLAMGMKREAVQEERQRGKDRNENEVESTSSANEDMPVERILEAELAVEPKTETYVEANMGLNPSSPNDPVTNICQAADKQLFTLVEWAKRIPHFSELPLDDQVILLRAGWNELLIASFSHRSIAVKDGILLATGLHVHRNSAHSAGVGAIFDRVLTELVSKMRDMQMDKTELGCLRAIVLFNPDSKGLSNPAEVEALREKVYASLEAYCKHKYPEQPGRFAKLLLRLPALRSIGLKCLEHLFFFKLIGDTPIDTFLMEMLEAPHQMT
# Method in brief: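 Interaction of bait and prey reconstitutes a functional reporter, whose fluorescence was measured in HEK293T cells dosed with compound for 8 hours. Signal gain relative to DMSO defined the single endpoint.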
# [5] = molecular target: Retinoic acid receptor RXR-alpha (Homo sapiens) (UniProt P19793); assay: OT_NURR1_NURR1RXRa_1440: Odyssey Thera (OT) 24-hour HEK293T Protein Complementation Assay for Nurr1/retinoid X receptor (RXR) (AID 2283386)
# Method in brief: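 Steps: fragment-tagged Nurr1 and RXRα expressed in HEK293T; compounds added; after 24 h, complemented reporter quantified by fluorescence intensity; signal increase over DMSO fitted as the single endpoint.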
# [6] = molecular target: Peroxisome proliferator-activated receptor gamma (Homo sapiens) (UniProt P37231); assay: OT_PPARg_PPARgSRC1_1440: Odyssey Thera (OT) 24-hour Protein-Complementation Assay for Peroxisome Proliferator-activated Receptor Gamma/ SRC-1 Co-activator (AID 2283388)
# Sequence of Peroxisome proliferator-activated receptor gamma (Homo sapiens) (P37231 whole entry, looked up, the tested form may be a part): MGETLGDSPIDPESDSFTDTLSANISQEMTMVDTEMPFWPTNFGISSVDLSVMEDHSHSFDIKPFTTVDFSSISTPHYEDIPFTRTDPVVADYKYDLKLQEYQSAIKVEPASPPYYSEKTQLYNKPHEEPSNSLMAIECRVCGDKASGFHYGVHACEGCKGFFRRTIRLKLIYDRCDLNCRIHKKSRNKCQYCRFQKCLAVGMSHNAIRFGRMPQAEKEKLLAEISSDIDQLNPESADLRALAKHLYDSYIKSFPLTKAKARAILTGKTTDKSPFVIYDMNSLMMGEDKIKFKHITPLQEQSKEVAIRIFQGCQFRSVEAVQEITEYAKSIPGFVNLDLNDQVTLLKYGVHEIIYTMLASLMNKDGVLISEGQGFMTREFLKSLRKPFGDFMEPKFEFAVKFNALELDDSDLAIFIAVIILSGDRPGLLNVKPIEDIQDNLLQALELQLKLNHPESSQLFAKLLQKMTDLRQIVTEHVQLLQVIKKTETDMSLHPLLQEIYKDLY
# Method in brief: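 HEK293T transiently transfected with PPARg/SRC-1 split-Venus YFP fusions 48 h before dosing, then treated 24 h at 37C. Fixed cells imaged; nuclear/cytoplasmic 488 nm fluorescence ratio, gain of signal versus DMSO.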
# [7] = CEETOX_H295R_11DCORT: CeeTox H295R High-throughput Steroidogenesis Assay for 11-Deoxycortisol (11DCORT) (AID 2283432; active means hit-call score of the fitted dose curve at least 0.9, where 1 is the maximum; inactive means score below 0.9); details: actives raise or lower the signal
# Method in brief: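 H295R cells prestimulated 48 h with 10 uM forskolin, then exposed 48 h to chemical in 0.1% DMSO. 11-Deoxycortisol in medium quantified by HPLC-MS/MS after MTBE extraction; bidirectional fit versus DMSO. MTT viability read in same wells.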
# [8] = CEETOX_H295R_OHPREG: CeeTox H295R High-throughput Steroidogenesis Assay for OH-Pregnenolone (OHPREG) (AID 2283434; active means hit-call score of the fitted dose curve at least 0.9, where 1 is the maximum; inactive means score below 0.9); details: actives raise or lower the signal
# Method in brief: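 H295R, 10 uM forskolin pre-stim 48 h; test chemical 48 h, 0.1% DMSO final. MTBE extraction, reverse-phase C18 HPLC-ESI+ MS/MS of medium. Gain/loss vs DMSO; viability by MTT in same wells.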
# [9] = CEETOX_H295R_OHPROG: CeeTox H295R High-throughput Steroidogenesis Assay for OH-Progesterone (OHPROG) (AID 2283435; active means hit-call score of the fitted dose curve at least 0.9, where 1 is the maximum; inactive means score below 0.9;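 further: human adrenal H295R cells primed 48 h with 10 µM forskolin; 17alpha-hydroxyprogesterone secreted into medium measured by HPLC-MS/MS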); details: actives raise or lower the signal
# Method in brief: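 Steps: seed H295R cells and adhere overnight; stimulate with 10 uM forskolin for 48 h; replace with chemical-containing medium (0.1% DMSO) for 48 h; extract medium with MTBE; quantify 17alpha-hydroxyprogesterone by reverse-phase C18 HPLC-MS/MS against a 7-point curve.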
# [10] = CEETOX_H295R_CORTIC: CeeTox H295R High-throughput Steroidogenesis Assay for Corticosterone (CORTIC) (AID 2283437; active means hit-call score of the fitted dose curve at least 0.9, where 1 is the maximum; inactive means score below 0.9;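 further: corticosterone secreted into medium quantified by mass spectrometry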); details: actives raise or lower the signal
# Method in brief: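 48 h forskolin (10 uM) prestim, then 48 h chemical exposure, final DMSO 0.1%. Readout: corticosterone in medium by LC-MS/MS after MTBE extraction. Gain/loss fit vs DMSO; MTT viability in same wells.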
# [11] = CEETOX_H295R_CORTISOL: CeeTox H295R High-throughput Steroidogenesis Assay for Cortisol (AID 2283438; active means hit-call score of the fitted dose curve at least 0.9, where 1 is the maximum; inactive means score below 0.9); details: actives raise or lower the signal
# Method in brief: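 Cortisol synthesis by H295R cells is measured 48 h after chemical dosing, following a 48 h stimulation with 10 uM forskolin. Hormone is extracted and quantified by HPLC-MS/MS, and activity is fitted bidirectionally against the DMSO control.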
# [12] = CEETOX_H295R_DOC: CeeTox H295R High-throughput Steroidogenesis Assay for DOC (AID 2283439; active means hit-call score of the fitted dose curve at least 0.9, where 1 is the maximum; inactive means score below 0.9); details: actives raise or lower the signal
# Method in brief: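 Steps: seed H295R, adhere overnight; 10 uM forskolin 48 h; replace with chemical medium (0.1% DMSO) 48 h; collect medium, MTBE extraction, HPLC-MS/MS for DOC. Viability then checked by MTT; cytotoxic chemicals diluted until viability ≥70%.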
# [13] = CEETOX_H295R_ESTRADIOL: CeeTox H295R High-throughput Steroidogenesis Assay for Estradiol (AID 2283440; active means hit-call score of the fitted dose curve at least 0.9, where 1 is the maximum; inactive means score below 0.9;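 further: estradiol secreted into medium quantified by LC-MS/MS after dansyl derivatisation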); details: actives raise or lower the signal
# Method in brief: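 H295R cells pre-stimulated 48 h with 10 uM forskolin, then exposed 48 h to chemical in 0.1% DMSO. Medium estradiol quantified by MTBE extraction, dansyl derivatisation and HPLC-MS/MS; bidirectional fit versus DMSO; MTT viability required >/=70%.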
# [14] = CEETOX_H295R_ESTRONE: CeeTox H295R High-throughput Steroidogenesis Assay for Estrone (AID 2283441; active means hit-call score of the fitted dose curve at least 0.9, where 1 is the maximum; inactive means score below 0.9); details: actives raise or lower the signal
# Method in brief: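 Estrone secreted into medium quantified by LC-MS/MS after dansyl chloride derivatization, following 48 h chemical exposure (0.1% DMSO final) of forskolin-prestimulated (10 uM, 48 h) H295R cells; gain or loss fitted against DMSO; MTT viability in same wells.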
# [15] = CEETOX_H295R_PROG: CeeTox H295R High-throughput Steroidogenesis Assay for Progesterone (PROG) (AID 2283442; active means hit-call score of the fitted dose curve at least 0.9, where 1 is the maximum; inactive means score below 0.9); details: actives raise or lower the signal
# Method in brief: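 H295R adrenal cells prestimulated 48 h with 10 uM forskolin, then exposed 48 h to test chemical in 0.1% DMSO. Progesterone in medium quantified by HPLC-MS/MS after MTBE extraction; viability checked by MTT in same wells.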
# [16] = read-out: Tumor necrosis factor receptor superfamily member 6 (Homo sapiens) (UniProt P25445); assay: LTEA_HepaRG_FAS: Life Technologies and Expression Analysis (LTEA) Assay for Fas cell surface death receptor (FAS) using HepaRG (AID 2283447; active means hit-call score of the fitted dose curve at least 0.9, where 1 is the maximum; inactive means score below 0.9); details: mRNA level, 48 h; actives raise or lower the signal
# Method in brief: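 Differentiated HepaRG cells in serum-free induction medium were exposed 48 h to 8 half-log concentrations up to 100 uM in 0.5% DMSO, in duplicate. FAS mRNA was measured by qRT-PCR normalised to ACTB, GAPDH and POLR2A; bidirectional fit versus DMSO.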
# [17] = read-out: Cyclin D2 (CCND2), CCND2 (gene 894); assay: LTEA_HepaRG_CCND2: Life Technologies and Expression Analysis (LTEA) Assay for Cyclin D2 (CCND2) using HepaRG (AID 2283449; active means hit-call score of the fitted dose curve at least 0.9, where 1 is the maximum; inactive means score below 0.9;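 further: CCND2 transcript measured by TaqMan qRT-PCR and normalised to three housekeeping genes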); details: mRNA level, 48 h; actives raise or lower the signal
# Method in brief: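 HepaRG, 48 h dosing, 8-pt half-log curve from 100 uM, 0.5% DMSO; duplicate wells. Readout: CCND2 transcript by microfluidic qRT-PCR, housekeeping-normalised; bidirectional fit vs DMSO baseline.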
# [18] = molecular target: Peroxisome proliferator-activated receptor gamma (Homo sapiens) (UniProt P37231); assay: OT_PPARg_PPARgSRC1_0480: Odyssey Thera (OT) 8-hour Protein-Complementation Assay for Peroxisome Proliferator-activated Receptor Gamma / SRC-1 Co-activator (AID 2283387)
# Method in brief: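 HEK293T transiently transfected with PPARg and SRC-1 fused to Venus YFP fragments, compounds 8 h at 37C. Fixed, Draq5-stained cells imaged; nuclear/cytoplasmic 488 nm fluorescence ratio over at least 350 cells per image; gain fitted versus DMSO.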
# [19] = read-out: Fatty acid synthase (Homo sapiens) (UniProt P49327); assay: LTEA_HepaRG_FASN: Life Technologies and Expression Analysis (LTEA) Assay for Fatty Acid Synthase (FASN) using HepaRG (AID 2283448; active means hit-call score of the fitted dose curve at least 0.9, where 1 is the maximum; inactive means score below 0.9); details: mRNA level, 48 h; actives raise or lower the signal
# Method in brief: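 Cells were plated, cultured 48 h, switched to serum-free induction medium, then dosed in duplicate (max 100 uM, half-log dilutions, 0.5% DMSO) for 48 h. RNA was then isolated and FASN quantified by qRT-PCR.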
# Sequence of Fatty acid synthase (Homo sapiens) (P49327 whole entry, looked up): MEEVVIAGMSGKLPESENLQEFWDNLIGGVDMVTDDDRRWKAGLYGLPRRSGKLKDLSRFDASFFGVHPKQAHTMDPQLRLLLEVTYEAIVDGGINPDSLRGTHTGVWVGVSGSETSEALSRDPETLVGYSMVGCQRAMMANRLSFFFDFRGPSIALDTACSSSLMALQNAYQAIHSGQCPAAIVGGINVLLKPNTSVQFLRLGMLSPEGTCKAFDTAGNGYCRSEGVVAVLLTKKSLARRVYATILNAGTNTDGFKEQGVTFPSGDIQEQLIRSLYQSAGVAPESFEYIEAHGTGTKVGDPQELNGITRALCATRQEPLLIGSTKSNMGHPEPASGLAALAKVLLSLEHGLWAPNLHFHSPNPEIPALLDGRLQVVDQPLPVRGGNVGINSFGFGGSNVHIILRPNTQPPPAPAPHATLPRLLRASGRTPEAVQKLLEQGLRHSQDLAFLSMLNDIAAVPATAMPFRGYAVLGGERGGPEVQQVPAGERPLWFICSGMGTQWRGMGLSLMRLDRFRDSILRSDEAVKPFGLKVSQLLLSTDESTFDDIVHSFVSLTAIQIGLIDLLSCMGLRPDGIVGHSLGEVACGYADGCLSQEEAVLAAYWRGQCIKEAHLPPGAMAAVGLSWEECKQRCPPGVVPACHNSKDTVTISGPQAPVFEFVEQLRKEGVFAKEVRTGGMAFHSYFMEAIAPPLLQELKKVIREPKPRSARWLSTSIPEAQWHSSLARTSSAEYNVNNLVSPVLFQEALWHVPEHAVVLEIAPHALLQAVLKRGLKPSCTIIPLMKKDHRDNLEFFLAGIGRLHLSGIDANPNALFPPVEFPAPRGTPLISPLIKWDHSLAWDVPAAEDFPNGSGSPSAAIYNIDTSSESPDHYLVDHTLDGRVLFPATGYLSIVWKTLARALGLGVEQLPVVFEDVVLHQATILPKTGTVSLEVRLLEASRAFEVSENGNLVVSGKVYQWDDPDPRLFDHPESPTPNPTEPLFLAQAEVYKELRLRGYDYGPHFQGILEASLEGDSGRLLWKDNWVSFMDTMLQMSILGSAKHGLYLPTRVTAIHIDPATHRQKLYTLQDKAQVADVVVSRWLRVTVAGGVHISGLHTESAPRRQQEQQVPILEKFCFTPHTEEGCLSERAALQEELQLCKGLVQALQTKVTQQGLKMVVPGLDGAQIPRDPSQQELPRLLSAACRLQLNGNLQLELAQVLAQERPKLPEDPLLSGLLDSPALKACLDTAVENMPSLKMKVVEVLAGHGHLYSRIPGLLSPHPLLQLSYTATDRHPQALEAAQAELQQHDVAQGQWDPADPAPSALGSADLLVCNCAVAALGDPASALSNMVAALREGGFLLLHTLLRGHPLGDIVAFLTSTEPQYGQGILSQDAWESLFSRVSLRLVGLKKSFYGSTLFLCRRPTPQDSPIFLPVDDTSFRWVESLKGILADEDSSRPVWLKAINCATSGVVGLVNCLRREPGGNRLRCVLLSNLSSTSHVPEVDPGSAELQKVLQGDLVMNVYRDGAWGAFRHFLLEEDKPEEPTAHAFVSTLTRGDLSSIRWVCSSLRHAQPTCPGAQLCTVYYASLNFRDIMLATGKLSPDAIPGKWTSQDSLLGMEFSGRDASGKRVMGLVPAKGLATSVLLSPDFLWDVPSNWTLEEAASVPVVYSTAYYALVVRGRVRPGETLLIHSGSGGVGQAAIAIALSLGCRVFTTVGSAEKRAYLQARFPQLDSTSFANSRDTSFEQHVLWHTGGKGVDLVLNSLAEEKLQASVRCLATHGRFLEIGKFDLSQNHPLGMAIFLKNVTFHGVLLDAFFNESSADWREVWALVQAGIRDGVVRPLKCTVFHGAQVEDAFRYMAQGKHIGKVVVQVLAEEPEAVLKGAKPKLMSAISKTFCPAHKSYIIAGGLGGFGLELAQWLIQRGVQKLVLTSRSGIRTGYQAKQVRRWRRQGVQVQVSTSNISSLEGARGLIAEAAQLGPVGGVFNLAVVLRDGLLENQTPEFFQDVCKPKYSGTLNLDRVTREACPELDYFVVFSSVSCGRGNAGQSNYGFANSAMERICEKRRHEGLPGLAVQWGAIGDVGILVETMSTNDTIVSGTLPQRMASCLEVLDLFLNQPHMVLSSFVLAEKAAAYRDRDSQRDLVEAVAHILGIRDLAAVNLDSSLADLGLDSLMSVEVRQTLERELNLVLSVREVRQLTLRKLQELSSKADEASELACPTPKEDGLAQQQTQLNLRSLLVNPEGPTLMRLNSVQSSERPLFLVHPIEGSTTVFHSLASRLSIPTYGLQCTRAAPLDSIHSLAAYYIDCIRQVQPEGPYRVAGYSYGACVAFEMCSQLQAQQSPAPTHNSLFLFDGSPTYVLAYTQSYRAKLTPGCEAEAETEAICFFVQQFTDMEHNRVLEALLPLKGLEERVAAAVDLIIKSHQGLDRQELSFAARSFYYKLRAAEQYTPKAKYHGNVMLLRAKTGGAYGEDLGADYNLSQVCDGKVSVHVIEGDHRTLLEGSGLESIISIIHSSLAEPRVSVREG
smiles,measurement,setting,value
O=C(CBr)OCc1ccccc1,outcome,[1],inactive
same,outcome,[2],inactive
same,outcome,[3],inactive
same,outcome,[4],inactive
same,outcome,[5],inactive
same,outcome,[6],inactive
CCC(C)(C)c1ccc(O)cc1,AC50,[1],1.32 µM (active)
same,AC50,[2],0.619 µM (active)
same,AC50,[3],60.9 µM (active)
same,outcome,[4],inactive
same,AC50,[5],66.4 µM (active)
same,outcome,[6],inactive
same,outcome,[7],inactive
same,outcome,[8],inactive
same,AC50,[9],15.5 µM (active)
same,outcome,[10],inactive
same,outcome,[11],inactive
same,AC50,[12],21.9 µM (active)
same,outcome,[13],inactive
same,outcome,[14],inactive
same,outcome,[15],inactive
same,outcome,[16],inactive
same,outcome,[17],inactive
CCOc1ccc(C(C)(C)COCc2cccc(Oc3ccccc3)c2)cc1,outcome,[1],inactive
same,outcome,[2],inactive
same,outcome,[3],inactive
same,outcome,[4],inactive
same,outcome,[5],inactive
same,outcome,[18],inactive
same,outcome,[6],inactive
same,outcome,[16],inactive
same,outcome,[19],inactive
FC(F)(F)c1ccc(Cl)cc1,outcome,[1],inactive
same,outcome,[2],inactive
same,outcome,[4],inactive
same,outcome,[5],inactive
same,outcome,[18],inactive
same,outcome,[6],inactive
O=[N+]([O-])c1ccc(Cl)c(Cl)c1,outcome,[1],inactive
same,outcome,[2],inactive
same,outcome,[3],inactive
same,outcome,[4],inactive
same,outcome,[6],inactive
same,outcome,[16],inactive
same,outcome,[19],inactive
same,outcome,[17],inactive
O=C(O)C1C(C(=O)O)C2(Cl)C(Cl)=C(Cl)C1(Cl)C2(Cl)Cl (centres undefined),outcome,[1],inactive
same,outcome,[2],inactive
same,outcome,[3],inactive
same,outcome,[16],inactive
same,outcome,[19],inactive
same,outcome,[17],inactive
Cc1ccc([N+](=O)[O-])cc1C,outcome,[1],inactive
same,outcome,[2],inactive
same,outcome,[3],inactive
same,outcome,[4],inactive
same,outcome,[5],inactive
same,outcome,[6],inactive
same,outcome,[16],inactive
same,outcome,[19],inactive
same,outcome,[17],inactive
CCCCc1ccccc1,outcome,[1],inactive
same,outcome,[2],inactive
same,outcome,[3],inactive
same,outcome,[4],inactive
same,outcome,[5],inactive
same,outcome,[6],inactive
same,outcome,[16],inactive
same,outcome,[19],inactive
same,outcome,[17],inactive
CC(Cl)(Cl)C(=O)O,outcome,[1],inactive
same,outcome,[2],inactive
same,outcome,[4],inactive
same,outcome,[5],inactive
same,outcome,[18],inactive
same,outcome,[6],inactive
same,outcome,[16],inactive
same,outcome,[19],inactive
same,outcome,[17],inactive
